Test results as given in PubChem BioAssay AID1851 (National Center for Advancing Translational Sciences (NCATS), 2009).
“And” between values parts separate entries of the source, which are not always exact repeats. Equal entries are not always repeated. Out of some 16,000 compounds screened, about 5,700 (36%) were called active. Roughly 24% stayed inconclusive and do not appear here. Calls come from the whole dose curve; as a rule, active = well fitted curve in the direction sought with a large enough effect; inconclusive = small, poorly fitted or top-dose-only effect, or effect the other way; inactive = no such curve, though single readings can be large or run the other way. The list shows a part of the results. More than one record can exist for a structure, and the calls need not agree.

These molecules were tested against Cytochrome P450 1A2 (Homo sapiens) (UniProt P05177) (assay: Cytochrome panel assay with activity outcomes). Details: recombinant CYP, pro-luciferin dealkylation, luminescence, p450-cyp1a2; series mostly up to 57.1 µM; activity, negative = inhibition: at the top concentration.
% is set by controls: 0 for no effect and ±100 for the full control effect.

Cytochrome P450 1A2 (Homo sapiens), sequence (P05177 whole entry, looked up): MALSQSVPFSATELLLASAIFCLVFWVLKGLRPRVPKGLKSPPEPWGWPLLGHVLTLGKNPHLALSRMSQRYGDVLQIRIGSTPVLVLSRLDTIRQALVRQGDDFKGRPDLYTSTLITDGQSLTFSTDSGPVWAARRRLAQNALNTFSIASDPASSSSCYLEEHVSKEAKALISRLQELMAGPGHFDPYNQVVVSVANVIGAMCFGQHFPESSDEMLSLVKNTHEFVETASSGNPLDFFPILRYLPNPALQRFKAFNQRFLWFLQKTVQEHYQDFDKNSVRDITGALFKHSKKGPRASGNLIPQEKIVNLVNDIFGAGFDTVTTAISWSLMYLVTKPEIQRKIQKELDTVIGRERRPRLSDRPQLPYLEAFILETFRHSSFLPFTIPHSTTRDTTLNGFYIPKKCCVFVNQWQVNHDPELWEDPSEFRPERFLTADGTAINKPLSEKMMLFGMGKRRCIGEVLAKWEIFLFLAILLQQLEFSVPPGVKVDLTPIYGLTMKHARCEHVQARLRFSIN

activity, negative = inhibition, inactive:
Cc1ccc(C(=O)N/N=C/c2ccc(S(=O)(=O)O)o2)c(Cl)c1 2.08%
CC(=O)Nc1ccc2nc(C3CCCCC3)[nH]c2c1 -30%
c1csc(CNCCCN2CCOCC2)c1 -8.37%
CC(C)C(=O)Nc1ccc(C(=O)NNC(=O)C(c2ccccc2)c2ccccc2)cc1 -16.1%
C[C@](O)(c1ccccc1)c1nccc2ccccc12 -17.4% [at 11.4 µM]
CC(C)=NOCc1ccc(-c2cn([C@@H]3COC[C@@H]3O)nn2)cc1 -5.29% [at 11.4 µM]
COc1ccc(C[C@@H]2c3cc(OC)c(OC)cc3CC[N@+]2(C)CCC(=O)OCCCCCOC(=O)CC[N@@+]2(C)CCc3cc(OC)c(OC)cc3[C@H]2Cc2ccc(OC)c(OC)c2)cc1OC 0.265% [at 25.6 µM]
C/C(CCN1CCCCc2nc(C)c(C)cc21)=N\OC[C@@H](O)[C@@H]1O[C@@H]2OC(C)(C)O[C@@H]2[C@H]1O -3.55% [at 11.4 µM]
CC(C)CO/N=C1/C[C@@H](O)[C@@H](O)[C@@H]2[C@@H]3C(=O)N(Cc4ccc5c(c4)OCO5)C(=O)[C@H]3CC[C@H]12 2.96% [at 11.4 µM]
O=C(O)/C=C\C(=O)Nc1ccccn1 -5.8% [at 11.4 µM]
CCCCCCCCCCCCCCCCCCOC[C@@H](COP(=O)([O-])OCC[N+](C)(C)C)OC 7.62%
O=C(OC1CCN(c2ncc(C(F)(F)F)cc2Cl)CC1)c1ccccc1 -17.9%
COc1ccc(NC(=O)C2(c3ccc(NC(=O)c4ccc(C)cc4)cc3)CCCC2)cc1 5.17%
COc1ccc(S(=O)(=O)N2CCC(C(=O)NCC3CCCO3)CC2)cc1C (centres undefined) 11.5%
OC(c1ccccc1)(c1ccc(F)cc1)C(c1ccccc1)N1CCOCC1 (centres undefined) -5.57%
O=C(c1ccncc1)N1CCC2(CC1)CN(c1ccc(-c3ccccc3)cc1)C2 -10.2%
Cc1nn(C)cc1C(C(=O)NC1CCCCC1)N(C(=O)Cc1cccs1)c1ccc(C(C)C)cc1 (centres undefined) -7.11%
COC(=O)N1CCC2(CC1)CCN(c1ncccn1)CC2 6.95%
COc1ccccc1N1CCN(Cc2cc(=O)n3ccsc3n2)CC1 -3.58%
O=C(c1cnccn1)N1CCC2(CC1)CCN(c1ccccn1)CC2 -13.1%
NCc1ccccc1CC(=O)N[C@@H]1C(=O)N2C(C(=O)O)=C(CSc3nnnn3CC(=O)O)CS[C@@H]12 -9.72% [at 25.6 µM]
COc1ccc(F)cc1S(=O)(=O)NC(Cc1ccccc1)C(N)=O (centres undefined) -11.3%
CC1CC(OCC(O)CN2CCN(Cc3ccccc3)CC2)CC(C)(C)C1 (centres undefined) 3.43%
COc1ccc(OC)c(Nc2nc(-c3cccc([N+](=O)[O-])c3)nc3ccccc23)c1 -29.1%
CCCOc1ccc(/C=C/C(=O)Nc2ccc([N+](=O)[O-])cc2C)cc1OC -5.77%
CCC(=O)c1ccc(OCC(O)CN2CCCCC2)cc1 (centres undefined) 9.96%
O=C(Nc1ccccc1)N1CCC2(CC1)CCN(C(=O)c1cnccn1)CC2 -20.1%
CC(=O)OC[C@@H]1O[C@H](CCO/N=C(\C)CCC(=O)OC[C@@H]2O[C@H](C#Cc3ccccc3)C=C[C@@H]2Oc2ccc(C)cc2)C=C[C@@H]1OC(C)=O -1.59% [at 11.4 µM]
CN(C)c1ccc(-c2noc(C3CCN(S(=O)(=O)c4cccc(C(=O)O)c4)CC3)n2)cc1 -19.7%
O=C(NNC(=O)c1cc2cc3ccccc3nc2s1)c1cccc(C(F)(F)F)c1 -15.5%
CCN1CCCC1CNC(=O)C1c2cc(OC)c(OC)cc2C(=O)N(C)C1c1cccnc1 (centres undefined) -18.2%
O=C(O)[C@H](CCc1ccccn1)c1ccccc1 -12.5% [at 11.4 µM]
Cc1cc(C)cc(C(=O)N(NC(=O)Nc2ccc(Cl)cc2)C(C)(C)C)c1 -5.9%
CCOc1cc(NC(=S)NCC2CCCO2)c(OCC)cc1NC(=O)c1ccccc1C (centres undefined) -29.8%
Cc1ccc(C(N)=Nc2ccccc2)cc1 -14.7% [at 11.4 µM]
Oc1ccc(Cl)cc1C=Nc1cnc2ccccc2c1 -13.2% [at 2.29 µM]
COC(=O)c1c(-c2cc(OC)c(OC)c(OC)c2)c2ccc(OCc3ccccn3)cc2c(=O)n1-c1ccc(N)cc1 -16%
COc1cc2c(cc1OC)-c1cc(=Nc3c(C)cc(C)cc3C)n(C)c(=O)n1CC2 -18.3%
Cc1cc(-c2ccccc2)[nH]c(=O)c1S(=O)(=O)c1ccc(Cl)cc1 -18.9%
COc1cc(N)c(Cl)cc1C(=O)OCCCN1CCCCC1 -35.8%
CC1CCCC(NC(=O)C2CCN(S(=O)(=O)N3CCOCC3)CC2)C1C (centres undefined) -7.4%
O=C(O)/C=C\c1cnc[nH]1 -4.95%
CCN1C(=O)C(O)(C2COC(C)(C)CC2=O)c2ccccc21 (centres undefined) -22.9%
Cc1ccc(S(=O)(=O)N(C)CC(=O)O/N=C(\N)c2ccccn2)cc1 -5.85%
CC(C)(CO)[C@H](O)C(=O)NCCCO -1.12% [at 25.6 µM]
CC(C)NC(=O)N1CC[C@@]2(CCCN(C(=O)c3cccc(F)c3)C2)C1 1.3%
CC(C)=CCC/C(C)=C/CO/N=C1/C[C@@H](O)[C@@H](O)[C@@H]2[C@@H]3C(=O)N(Cc4ccc5c(c4)OCO5)C(=O)[C@H]3CC[C@H]12 -9.49% [at 11.4 µM]
Oc1ccccc1CNCc1ccccc1O -17.8% [at 11.4 µM]
O=C1C2[C@@H](c3ccccc3)N[C@@H](c3ccccc3)C1[C@H](c1ccccc1)N[C@H]2c1ccccc1 -18.6% [at 11.4 µM]
Cc1nnc(NS(=O)(=O)c2ccc(N)cc2)s1 -3.75% [at 25.6 µM]
Cc1noc(NS(=O)(=O)c2ccc(NC(=O)CC34CC5CC(CC(Br)(C5)C3)C4)cc2)c1C 0.211%
CC(C)(C)c1cc2c(O)c(c1)Cc1cc(C(C)(C)C)cc(c1O)Cc1cc(C(C)(C)C)cc(c1O)Cc1cc(C(C)(C)C)cc(c1O)Cc1cc(C(C)(C)C)cc(c1O)Cc1cc(C(C)(C)C)cc(c1O)Cc1cc(C(C)(C)C)cc(c1O)Cc1cc(C(C)(C)C)cc(c1O)C2 -14.2% [at 11.4 µM]
CCOC(=O)Nc1ccc(S(=O)(=O)NCc2ccccc2)cc1 -14%
CC(C)=NO[C@@H](C)CN1CCCCc2nc(C)c(C)cc21 -10.5% [at 11.4 µM]
CO[C@@H]1COC(=O)[C@H]2CCCN2C(=O)[C@@H](C)COC(=O)[C@H](COCc2ccccc2)NC(=O)C/C=C\[C@H]1C -3.84% [at 11.4 µM]
COc1cccc(Cn2c(=O)c(-c3cc(F)cc(F)c3)nc3cnc(N(C)C)nc32)c1 -19.4%

AC50, active:
Cc1noc(C)c1-c1ccc2ncnc(NCCN3CCOCC3)c2c1 15.8 µM
OCCN(C=NC1=NN(c2cccc(C(F)(F)F)c2)CC1)CCO 2.82 µM
Cc1ccc(=O)n(-c2ccccc2)c1 31.6 µM
Cc1cc(N)ccc1NC(=O)c1ccccc1 3.16 µM
FC(F)(F)c1nnc(-c2ccccc2)nc1Sc1ccccc1 1.41 µM
O=C(O)C1=CC(=C(c2ccc(O)c(C(=O)O)c2)c2ccc(O)c(C(=O)O)c2)C=CC1=O 10 µM
CC(=O)N(/N=C1\Sc2ccccc2C1=O)c1ccccc1 2.24 µM
Cn1c(=O)n(-c2ccc(Cl)cc2)c(=O)c2c3c(sc21)COC(C)(C)C3 14.1 µM
O=C(COc1ccc(Cl)cc1)N1CCN(Cc2ccc3c(c2)OCO3)CC1 5.01 µM
O=C(NC1CCCCC1)c1sc(=S)n2c1[nH]c(=O)c1ccccc12 3.16 µM
CN1CCN(c2ccnc(-c3ccc(N(C)C)cc3)n2)CC1 0.794 µM
COCCn1c(=O)c(-c2cc(F)cc(F)c2)nc2cnc(Oc3cccc(Cl)c3)nc21 5.01 µM
O=C(CCCn1c(=S)[nH]c2cc3c(cc2c1=O)OCO3)N1CCN(c2ncccn2)CC1 12.6 µM
O=C(NCc1ccccc1)c1sc(=S)n2c1[nH]c(=O)c1ccccc12 8.91 µM
CCC1C(=O)N=C(SCC(=O)Nc2ccc(C(=O)OC)cc2)NC1=O (centres undefined) 15.8 µM
COc1ncc2nc(-c3ccccc3)c(=O)n(C)c2n1 1.58 µM
COc1cc(OC)cc(C(=O)NC(=S)NCCc2ccccc2)c1 1.26 µM
COc1cccc(C(c2c(C)[nH]n(-c3ccccc3)c2=O)c2c(C)[nH]n(-c3ccccc3)c2=O)c1O 7.08 µM
CCOC(=O)C1=C(c2ccccc2)OC(N)=C(C#N)C1c1ccc(Cl)s1 (centres undefined) 0.398 µM
FC(F)(F)c1ccc(N2CCOCC2)c(Nc2nc3ccccc3n3cnnc23)c1 6.31 µM
COc1cccc(-c2cc3nc(-c4ccccc4)cc(N4CCC5(CC4)OCCO5)n3n2)c1 0.251 µM
CN(C)Cc1ccccc1-c1cncnc1NC1CC1 15.8 µM
Cc1ccc(C(=O)N/N=C/c2nc3ccccc3n2C)cc1 7.08 µM
CCOC(=O)CC(NC(=O)c1cccs1)c1ccc(OCC)cc1 (centres undefined) 12.6 µM
CCN(C(=O)COc1cc(=O)n(C)c2ccccc12)c1cccc(Cl)c1 15.8 µM
N#Cc1cccc(-c2cncnc2NCc2cccs2)c1 1.58 µM
COc1ccc2sc3ccccc3c(=O)c2c1OC 3.55 µM
CC(=O)Nc1cc(C(F)(F)F)ccc1Oc1cccc(Br)c1 10 µM
O=C1CCCc2ccccc2N1Cc1ccccc1Cl 14.1 µM
COc1cccc(-c2nccc(-n3ccnc3)n2)c1 0.0316 µM
CCOc1ccc(-c2nnc3n2N=C(c2ccc(OC)cc2)CS3)cc1 3.55 µM
COc1ccc(NC(=O)N(C2CCCCC2)C(C)c2cccnc2)c(OC)c1 (centres undefined) 14.1 µM
CCN(CCCNC(=O)CC(C(=O)N1CCc2ccccc21)n1ccnc1)c1ccccc1 (centres undefined) 3.16 µM
Cc1ccccc1-n1cnc2cc(NCc3cccs3)ccc21 5.62 µM
Cc1cnnn1-c1ccc(C(=O)CCl)cc1 2.82 µM
FC(F)(F)c1nnc2c(Sc3ccc(Cl)cc3)nc3ccccc3n12 0.1 µM
COc1ccc(Oc2ncc3nc(-c4cn(C)c5ccccc45)c(=O)n(C4CC4)c3n2)cc1 12.6 µM
Cc1[nH]nc(N2CCCCCC2)c1[N+](=O)[O-] 2 µM
Cc1cnc(CNc2ccnc(-c3ccc(N(C)C)cc3)n2)cn1 2.51 µM
c1ccc2c(NC3CC3)nc(-c3ccoc3)nc2c1 0.316 µM
Cc1cc(/C=C2\SC(=S)NC2=O)c(C)n1C 5.01 µM
CCOC(=O)CSc1nc(-c2ccccc2)nc2ccccc12 0.501 µM

AC50, inactive and 39.8 µM (active):
N#Cc1cc2nc(O)c(O)nc2cc1[N+](=O)[O-]
